Bioassay records: PubChem BioAssay, National Center for Advancing Translational Sciences (NCATS)
This is a sample that favours compounds with a hit; in the whole collection about 6% have one here.
D1 agonist = agonists of human D1 dopamine receptor; P21728; HEK293 T-REx D1 cells, calcium flux, agonist mode; activation, % at 2 µM; 360,000 compounds, 1% hits; AID 504660; in the data active = activation above about 30%
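Tetracycline-induced HEK293 TREx D1 cells, force-coupled to calcium signalling, were dye-loaded with a no-wash calcium kit. Compound was pin-added after a 10 s baseline. Fluorescence was read kinetically at 1 cycle/s for 180 s, with calcium rises flagged as agonism.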
Chronic BCR inh = chronic active BCR signaling inhibition; ABC-DLBCL IkBa-CBG/CBR reporter, luminescence ratio, 4 h; Potency, µM (highest dose often 46.1 µM), most hits filed as inhibitors; 340,000 compounds, 0.05% hits; AID 493014; active = well fitted inhibition curve with a large enough effect in the signal ratio, with a control signal flat, not every such curve was filed as active; inconclusive = small, poorly fitted or top-dose-only effect, or effect the other way, or a change in a side signal; the % refers to the signal ratio
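TMD8 ABC-DLBCL cells carrying doxycycline-inducible green luciferase fused to IkappaBalpha plus unfused red luciferase were exposed to compounds (up to 46 uM) for 4 hrs at 37C. Activity came from the overlap-corrected green/red luminescence ratio.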
D3 antag = antagonists of human D3 dopamine receptor; D3R cells, DiscoveRx beta-arrestin luminescence, antagonist mode; hits give low values; max response, negative = inhibition, %; 360,000 compounds, 2.5% hits; AID 652054; in the data active = max response below about -50%; inconclusive = no clear call, values can overlap the other calls
Target sequence (P35462 whole entry, looked up): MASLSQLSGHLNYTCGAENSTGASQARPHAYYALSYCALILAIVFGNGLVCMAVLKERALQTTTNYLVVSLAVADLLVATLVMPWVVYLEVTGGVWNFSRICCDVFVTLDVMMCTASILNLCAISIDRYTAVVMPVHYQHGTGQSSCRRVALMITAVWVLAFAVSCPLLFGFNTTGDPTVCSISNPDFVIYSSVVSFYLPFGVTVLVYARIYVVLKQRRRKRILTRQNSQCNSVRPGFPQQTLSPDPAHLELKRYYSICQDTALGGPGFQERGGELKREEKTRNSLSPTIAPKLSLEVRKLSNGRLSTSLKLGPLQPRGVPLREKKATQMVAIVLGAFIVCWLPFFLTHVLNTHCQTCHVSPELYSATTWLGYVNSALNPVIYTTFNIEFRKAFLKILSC
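Cells expressing the human receptor were seeded at 1500 cells/well, incubated overnight at 37 degrees C in 5% CO2, then exposed to library compounds with dopamine controls for 90 minutes at 37 degrees C before luminescent detection.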
D1 antag = human D1 dopamine receptor antagonism; 360,000 compounds, 3.2% hits; P21728; activity change, negative = inhibition, % at 10 µM; HEK293 TREx D1 cells, calcium flux, dopamine EC80; hits give low values; in the data active = activity change below about -30%
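HEK293 T-REx cells expressing inducible, force-coupled D1 receptor; no-wash Ca dye, 30–90 min RT. Cmpd → 180 s read at 1 Hz → EC80 DA → 180 s read.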
D3 ag = activates the human D3 dopamine receptor; P35462; max activation, %; 410,000 compounds, 0.58% hits; D3R DiscoveRx beta-arrestin cells, luminescence, 90 min; in the data active = max activation above about 30%
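Agonist mode: compounds and dopamine controls were applied to plated cells for 90 min at 37 degrees C after an overnight attachment at 1500 cells/well. Luminescent read-out followed 30 - 60 minutes at room temperature with DiscoveRx detection reagent.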
D1 PAM = human D1 dopamine receptor positive modulation | P21728 | HEK293 TREx D1 cells, calcium flux, dopamine EC20 potentiation | potentiation, % at 10 µM | 360,000 compounds, 0.036% hits; in the data active = potentiation above about 30%
Hits are given with their value; - = inactive; ? = inconclusive; . = no result given; ! = not active in a repeat.

SMILES	D1 agonist	Chronic BCR inh	D3 antag	D1 antag	D3 ag	D1 PAM
CCn1nc(C(=O)OCC(=O)Nc2nc(-c3ccc(OC)cc3)cs2)c2ccccc2c1=O	-	-	-	-	35	-
Cc1ccccc1CC1(CO)CCCN(Cc2nc(-c3cccs3)oc2C)C1 (configuration not stated)	-	-	-104.1	-	-	-
C[C@H]1CCC(=O)N(CCSc2ccc(Br)cc2)CC1	-	?	-	-	-	-
COC(=O)C1=C(C)N(Cc2ccccc2)C(=NCC(C)C)N[C@H]1c1cccc(C(F)(F)F)c1	.	?	-	.	-	.
Cc1cccc(C(=O)Nc2ccc(C(=O)N/N=C/c3ccc(C)o3)cc2)c1	-	?	-	-48	-	-
Cc1ccc2nc(SCC(=O)c3c[nH]c4ccccc34)[nH]c2c1	-	?	-	-	-	-
Cc1cc2c(s1)c1cnn(Cc3ccc(F)c(Cl)c3)c(=O)c1n2C	-	.	.	-	.	-
COc1cn(-c2ccccc2)nc1C(=O)Nc1ccc(C)cc1	33.9	-	-	-	-	-
CCN(C(=O)CCc1nc(-c2ccc(OC)cc2)no1)c1cc(OC)ccc1OC	-	?	-	-49	-	-
O=c1[nH]c(=O)n(Cc2ccccc2)c2nc(-c3ccc(C(F)(F)F)cc3)n(CCO)c12	-	?	-	-31	-	-
Cc1ccc(CNCc2cc(Cl)ccc2O)cc1	60	-	?	-	-	-
Brc1csc(C=Nc2ccc3c(c2)OCCOCCOCCOCCO3)c1	-	-	-	-	-	-
CN(C)c1ccc(-c2ccnc3c2CC(C)(C(=O)NCc2ccncc2)O3)cc1 (configuration not stated)	.	.	-	.	-	.
CCc1cccc(C)c1NS(=O)(=O)c1c(C(=O)N2CCC(C)CC2)c(C)n(C)c1C	-	.	.	-	-	-
Cc1nnc(-c2ccc(Cl)cc2)nc1NCCN(C)C	-	-	-	-	-	-
CC(C)(C)Cc1c(-c2ccco2)nc2ccc(Cl)cn12	.	.	-	.	-	.
CC(OC(=O)CCC(=O)c1ccc(F)cc1)C(=O)NC1CCCCC1C (configuration not stated)	-	-	-	-	-	-
O=C(CCC(=O)Nc1ccc(F)cc1)N/N=C/c1ccccc1O	-	-	-	-	-	-
Cc1cc2c(s1)c1cnn(Cc3ccc(C)c(F)c3F)c(=O)c1n2C	-	.	.	-	.	-
COc1ccc(C(=O)Nc2nnc(SCC(=O)NCC3CCCO3)s2)cc1OC (configuration not stated)	-	-	-	-30	-	-
O=C(NCCc1ccc(O)cc1)c1ccc(Cl)cc1	-	?	-	-32.5	-	-
CCOc1ccccc1N(C)S(=O)(=O)c1ccc2c(c1)CC(C)N2C(=O)C1CC1 (configuration not stated)	-	-	-	-32	-	-
O=C(c1cc(COc2ccccc2)on1)N1CCCC(OCc2cccnc2)C1 (configuration not stated)	-	-	-	-	-	-
O=C(NCCc1ccc(F)cc1)C(=O)NCC(c1ccco1)S(=O)(=O)c1cccs1 (configuration not stated)	-	-	.	.	-	-
COc1ccc(S(=O)(=O)NCCc2ccccc2)cc1OC	-	-	-	-	-	-
SMILES	D1 agonist	Chronic BCR inh	D3 antag	D1 antag	D3 ag	D1 PAM
Cc1ccc(NC(=O)C(C)OC(=O)Cc2c[nH]c3ccccc23)cc1 (configuration not stated)	-	?	-	-56	-	-
COc1ccc(CNC(=O)c2sc(=O)n(Cc3ccc(C)cc3)c2C)cc1	.	.	-	.	-	.
NC(=NCCCCCCN=C(N)/N=C(\N)Nc1ccc(Cl)cc1)/N=C(\N)Nc1ccc(Cl)cc1	-	?	-51.4!	-81.6	-	-
Cc1onc(-c2c(Cl)cccc2Cl)c1C(=O)c1ccc(F)cc1	-	-	-	-	-	-
COCCNc1ccc(-c2nc(-c3ccccn3)no2)cc1[N+](=O)[O-]	-	.	.	-	-	-
C=CCC(NCc1ccccc1)c1ccc(OC)cc1 (configuration not stated)	-	-	-	-34	-	-
Cc1cc(Br)ccc1NC(=O)C1CSC2(C)CCC(=O)N12 (configuration not stated)	-	-	-	-	-	-
Cc1cc(/C=C(/C#N)c2nc3ccccc3[nH]2)c(C)n1-c1ccccc1C(=O)O	-	?	-	-	-	-
CC1CCC2(CC1)NC(=O)N(CC(=O)Nc1ccc(N3CCCCC3)cc1)C2=O (configuration not stated)	.	.	-	.	-	.
O=S(=O)(NCC1CCCO1)c1cc(Cl)ccc1Cl (configuration not stated)	-	?	-	-	-	-
CCOC(=O)c1cccc(NC(=O)CC2C(=O)N(c3ccc(Cl)cc3)C(=O)N2C2CCCC2)c1 (configuration not stated)	-	.	.	-	-	-
O=C(CN1CCN(c2ccccc2F)CC1)Nc1ccccc1F	-	-	-57.6	-	-	-
COc1ccc(C(=O)NCCN=C2NS(=O)(=O)c3ccccc32)cc1	-	-	-	-	-	-
CCOC(=O)c1c(C)[nH]c(C)c1S(=O)(=O)NCCN1CCN(c2ccccc2F)CC1	-	-	-58	-79	-	-
COc1ccc(-c2noc(CCC(=O)Nc3cccc(C)c3)n2)cc1	-	?	-	-45	-	-
O=[N+]([O-])c1ccc(CN2CCN(Cc3c[nH]c4ccccc34)CC2)cc1	-	-	?	-72	-	-
Cc1cc(N2CCN(C(C(=O)NC3CCCC3)C(C)(C)C)CC2)c2ccccc2n1 (configuration not stated)	.	.	-	.	-	.
O=C(Cc1ccc(-c2ccccc2)cc1)NCCS(=O)(=O)N1CCN(c2cccc(Cl)c2)CC1	-	.	.	-	-	-
O=C(CNS(=O)(=O)c1c(Cl)cccc1Cl)OCc1csc(-c2ccccc2)n1	-	?	-	-48	-	-
O=c1oc2ccc(Cl)cc2cc1-c1cn2c(n1)sc1ccccc12	-	?	.	-	-	-
CCCN(CCC)c1ncnc2c1cnn2-c1ccc(OC)cc1	-	?	-	-	33.7	-
CCOc1ccc(NC(=O)CC2C(=O)N(c3ccccc3)C(=O)N2Cc2cccc(OC)c2)cc1 (configuration not stated)	-	.	.	-	-	-
N/C(=N\OC(=O)c1cc(Cl)ccc1Cl)c1cccnc1	-	-	-	-57	-	-
O=C(N/N=C/c1c[nH]c2ccccc12)c1sc2ccccc2c1Cl	-	-	-	-75	-	-
CCn1c(=O)cc(SCC(=O)NCCc2cc(OC)ccc2OC)c2ccccc21	-	.	.	-	-	-
CC(O)CNCCCOc1cccc(Oc2ccccc2)c1 (configuration not stated)	-	?	?	-	-	-
